# Tests used:
# [1] = target: T1, Ephrin type-A receptor 3 (Homo sapiens) (UniProt P29320); settings: at 10 µM
# T1 sequence (whole entry): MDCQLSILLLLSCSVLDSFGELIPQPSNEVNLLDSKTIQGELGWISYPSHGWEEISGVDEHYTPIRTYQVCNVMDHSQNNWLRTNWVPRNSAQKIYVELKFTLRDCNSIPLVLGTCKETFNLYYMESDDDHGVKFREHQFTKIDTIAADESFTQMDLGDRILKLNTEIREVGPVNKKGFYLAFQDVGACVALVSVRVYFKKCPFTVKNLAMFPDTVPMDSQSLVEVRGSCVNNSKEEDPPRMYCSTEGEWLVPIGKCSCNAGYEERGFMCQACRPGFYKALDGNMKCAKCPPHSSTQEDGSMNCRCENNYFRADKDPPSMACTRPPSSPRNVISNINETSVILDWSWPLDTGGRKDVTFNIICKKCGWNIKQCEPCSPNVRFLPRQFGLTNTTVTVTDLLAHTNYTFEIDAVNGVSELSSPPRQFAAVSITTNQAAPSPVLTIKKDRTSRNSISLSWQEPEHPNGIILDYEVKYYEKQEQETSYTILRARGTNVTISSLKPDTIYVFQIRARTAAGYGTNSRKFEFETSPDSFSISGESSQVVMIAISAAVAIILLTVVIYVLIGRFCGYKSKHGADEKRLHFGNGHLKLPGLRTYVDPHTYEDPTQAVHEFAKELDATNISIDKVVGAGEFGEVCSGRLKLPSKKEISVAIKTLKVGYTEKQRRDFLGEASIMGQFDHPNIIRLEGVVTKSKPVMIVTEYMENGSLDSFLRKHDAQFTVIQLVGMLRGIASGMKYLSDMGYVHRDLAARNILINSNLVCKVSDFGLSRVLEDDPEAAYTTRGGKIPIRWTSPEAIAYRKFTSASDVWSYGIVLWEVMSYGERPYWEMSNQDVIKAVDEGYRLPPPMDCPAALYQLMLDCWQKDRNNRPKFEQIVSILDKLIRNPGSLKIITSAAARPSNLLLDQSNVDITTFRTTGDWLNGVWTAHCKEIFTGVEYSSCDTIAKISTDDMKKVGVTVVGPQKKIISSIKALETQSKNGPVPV
# [2] = target: Ephrin type-A receptor 4 (Homo sapiens) (UniProt P54764); settings: at 1 µM
# [3] = target: Ephrin type-A receptor 4 (Homo sapiens) (UniProt P54764); settings: at 10 µM
# [4] = target: Ephrin type-A receptor 5 (Homo sapiens) (UniProt P54756); settings: at 1 µM
# [5] = target: Ephrin type-A receptor 5 (Homo sapiens) (UniProt P54756); settings: at 10 µM
# [6] = target: Ephrin type-A receptor 7 (Homo sapiens) (UniProt Q15375); settings: at 1 µM
# [7] = target: Ephrin type-A receptor 7 (Homo sapiens) (UniProt Q15375); settings: at 10 µM
# [8] = target: T2, Ephrin type-A receptor 8 (Homo sapiens) (UniProt P29322); settings: at 1 µM
# T2 sequence (whole entry): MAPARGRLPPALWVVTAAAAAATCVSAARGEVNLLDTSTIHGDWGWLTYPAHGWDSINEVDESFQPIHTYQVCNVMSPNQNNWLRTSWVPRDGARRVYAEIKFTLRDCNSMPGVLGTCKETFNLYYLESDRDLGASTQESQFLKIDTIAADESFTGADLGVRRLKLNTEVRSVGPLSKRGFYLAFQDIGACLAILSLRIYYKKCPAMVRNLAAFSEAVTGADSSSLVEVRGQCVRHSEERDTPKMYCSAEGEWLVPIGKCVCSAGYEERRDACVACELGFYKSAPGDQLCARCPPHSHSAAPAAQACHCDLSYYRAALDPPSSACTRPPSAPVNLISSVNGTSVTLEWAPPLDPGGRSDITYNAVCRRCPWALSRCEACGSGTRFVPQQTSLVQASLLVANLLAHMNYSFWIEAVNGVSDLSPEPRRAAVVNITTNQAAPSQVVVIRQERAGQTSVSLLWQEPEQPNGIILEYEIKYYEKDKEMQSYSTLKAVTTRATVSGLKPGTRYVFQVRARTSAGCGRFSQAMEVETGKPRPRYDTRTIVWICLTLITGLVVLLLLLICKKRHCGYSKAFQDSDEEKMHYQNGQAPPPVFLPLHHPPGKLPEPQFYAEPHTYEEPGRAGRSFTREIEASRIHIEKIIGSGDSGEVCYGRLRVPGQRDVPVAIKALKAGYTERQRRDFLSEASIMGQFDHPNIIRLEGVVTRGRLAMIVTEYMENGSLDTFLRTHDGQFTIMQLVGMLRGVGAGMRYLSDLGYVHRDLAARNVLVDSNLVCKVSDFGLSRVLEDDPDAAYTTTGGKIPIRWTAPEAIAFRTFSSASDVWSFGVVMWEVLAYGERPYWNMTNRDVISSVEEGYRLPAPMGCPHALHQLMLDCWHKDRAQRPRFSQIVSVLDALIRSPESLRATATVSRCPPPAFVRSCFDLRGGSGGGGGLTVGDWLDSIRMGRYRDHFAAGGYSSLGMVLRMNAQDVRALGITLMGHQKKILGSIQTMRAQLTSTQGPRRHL
# [9] = target: T2, Ephrin type-A receptor 8 (Homo sapiens); settings: at 10 µM
# [10] = target: T3, Ephrin type-B receptor 1 (Homo sapiens) (UniProt P54762); settings: at 1 µM
# T3 sequence (whole entry): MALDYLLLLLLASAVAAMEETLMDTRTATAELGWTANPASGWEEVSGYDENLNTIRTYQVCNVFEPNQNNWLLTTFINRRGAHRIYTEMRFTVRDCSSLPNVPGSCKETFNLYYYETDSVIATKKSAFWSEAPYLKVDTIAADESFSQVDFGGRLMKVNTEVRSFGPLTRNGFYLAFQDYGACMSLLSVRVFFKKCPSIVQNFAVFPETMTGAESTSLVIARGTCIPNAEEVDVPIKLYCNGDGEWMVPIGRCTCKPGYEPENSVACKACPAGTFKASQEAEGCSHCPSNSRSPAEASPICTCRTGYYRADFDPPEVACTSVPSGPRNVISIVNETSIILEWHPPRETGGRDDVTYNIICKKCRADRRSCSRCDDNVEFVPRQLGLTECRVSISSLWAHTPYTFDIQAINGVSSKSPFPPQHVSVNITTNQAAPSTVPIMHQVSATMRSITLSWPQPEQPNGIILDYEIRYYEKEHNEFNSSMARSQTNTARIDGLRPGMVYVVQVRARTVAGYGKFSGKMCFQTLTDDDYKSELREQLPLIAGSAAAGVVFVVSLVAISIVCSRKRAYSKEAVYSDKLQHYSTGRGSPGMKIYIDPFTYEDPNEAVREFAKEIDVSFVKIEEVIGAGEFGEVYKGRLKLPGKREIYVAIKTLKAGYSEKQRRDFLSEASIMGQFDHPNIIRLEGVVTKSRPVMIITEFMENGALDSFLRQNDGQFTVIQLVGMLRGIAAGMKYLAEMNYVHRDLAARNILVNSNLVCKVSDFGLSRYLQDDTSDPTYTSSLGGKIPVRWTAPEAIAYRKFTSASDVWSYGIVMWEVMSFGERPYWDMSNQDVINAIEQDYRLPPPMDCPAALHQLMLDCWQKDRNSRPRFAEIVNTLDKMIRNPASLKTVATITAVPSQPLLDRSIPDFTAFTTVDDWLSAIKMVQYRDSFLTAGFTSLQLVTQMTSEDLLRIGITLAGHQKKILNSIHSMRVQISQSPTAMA
# Ephrin type-A receptor 7 (Homo sapiens), sequence (Q15375 28-998 limits assumed): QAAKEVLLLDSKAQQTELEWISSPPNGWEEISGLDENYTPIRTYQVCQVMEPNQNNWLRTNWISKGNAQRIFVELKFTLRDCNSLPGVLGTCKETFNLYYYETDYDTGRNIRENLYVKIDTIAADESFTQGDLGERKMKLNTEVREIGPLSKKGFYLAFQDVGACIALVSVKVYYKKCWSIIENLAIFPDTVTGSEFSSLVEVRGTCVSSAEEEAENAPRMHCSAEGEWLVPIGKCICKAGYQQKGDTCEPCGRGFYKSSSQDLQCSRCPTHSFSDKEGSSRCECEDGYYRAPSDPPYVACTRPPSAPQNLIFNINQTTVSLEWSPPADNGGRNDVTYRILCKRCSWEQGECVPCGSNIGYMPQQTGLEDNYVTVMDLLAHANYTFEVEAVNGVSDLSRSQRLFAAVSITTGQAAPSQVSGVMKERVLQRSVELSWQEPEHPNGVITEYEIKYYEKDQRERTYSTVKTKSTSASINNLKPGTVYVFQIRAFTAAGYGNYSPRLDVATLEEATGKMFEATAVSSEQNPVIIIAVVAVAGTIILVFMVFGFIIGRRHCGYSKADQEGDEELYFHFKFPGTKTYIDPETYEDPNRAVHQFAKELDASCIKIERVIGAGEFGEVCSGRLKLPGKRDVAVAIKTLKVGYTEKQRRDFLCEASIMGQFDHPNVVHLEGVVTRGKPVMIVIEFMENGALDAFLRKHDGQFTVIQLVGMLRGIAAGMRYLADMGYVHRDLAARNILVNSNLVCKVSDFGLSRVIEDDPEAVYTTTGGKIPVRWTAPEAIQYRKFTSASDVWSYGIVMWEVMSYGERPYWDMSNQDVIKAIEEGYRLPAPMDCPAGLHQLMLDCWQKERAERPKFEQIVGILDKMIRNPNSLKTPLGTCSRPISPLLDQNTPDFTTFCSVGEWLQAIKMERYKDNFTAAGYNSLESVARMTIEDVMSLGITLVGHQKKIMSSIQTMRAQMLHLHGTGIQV
# Ephrin type-A receptor 5 (Homo sapiens), sequence (P54756 whole entry): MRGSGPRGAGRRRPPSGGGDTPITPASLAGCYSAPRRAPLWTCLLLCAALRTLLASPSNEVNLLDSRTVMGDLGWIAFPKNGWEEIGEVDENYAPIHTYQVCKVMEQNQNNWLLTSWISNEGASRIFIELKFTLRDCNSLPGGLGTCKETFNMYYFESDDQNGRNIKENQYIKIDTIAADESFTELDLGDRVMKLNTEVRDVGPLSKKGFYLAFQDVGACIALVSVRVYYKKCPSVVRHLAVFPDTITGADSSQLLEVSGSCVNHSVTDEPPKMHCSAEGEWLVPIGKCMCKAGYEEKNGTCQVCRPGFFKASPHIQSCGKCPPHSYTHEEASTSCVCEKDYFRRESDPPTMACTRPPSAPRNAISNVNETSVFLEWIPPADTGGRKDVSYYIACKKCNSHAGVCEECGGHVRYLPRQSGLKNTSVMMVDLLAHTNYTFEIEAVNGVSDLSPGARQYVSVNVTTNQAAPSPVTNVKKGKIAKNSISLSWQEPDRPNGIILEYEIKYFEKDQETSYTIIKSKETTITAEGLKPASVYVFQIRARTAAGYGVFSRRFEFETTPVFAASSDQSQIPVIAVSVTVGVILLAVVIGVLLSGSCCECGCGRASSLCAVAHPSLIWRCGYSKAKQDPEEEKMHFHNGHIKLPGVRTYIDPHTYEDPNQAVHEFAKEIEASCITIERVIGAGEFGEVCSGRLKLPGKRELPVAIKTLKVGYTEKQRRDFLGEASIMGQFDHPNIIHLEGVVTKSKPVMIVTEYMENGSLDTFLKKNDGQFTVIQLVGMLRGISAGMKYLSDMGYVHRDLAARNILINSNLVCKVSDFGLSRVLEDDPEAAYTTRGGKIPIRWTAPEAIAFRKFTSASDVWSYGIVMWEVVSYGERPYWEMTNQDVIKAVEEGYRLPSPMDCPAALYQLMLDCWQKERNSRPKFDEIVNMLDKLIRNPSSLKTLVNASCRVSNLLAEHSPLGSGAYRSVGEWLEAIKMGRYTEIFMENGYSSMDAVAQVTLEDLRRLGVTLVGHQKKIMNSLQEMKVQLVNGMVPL
# Ephrin type-A receptor 4 (Homo sapiens), sequence (P54764 whole entry): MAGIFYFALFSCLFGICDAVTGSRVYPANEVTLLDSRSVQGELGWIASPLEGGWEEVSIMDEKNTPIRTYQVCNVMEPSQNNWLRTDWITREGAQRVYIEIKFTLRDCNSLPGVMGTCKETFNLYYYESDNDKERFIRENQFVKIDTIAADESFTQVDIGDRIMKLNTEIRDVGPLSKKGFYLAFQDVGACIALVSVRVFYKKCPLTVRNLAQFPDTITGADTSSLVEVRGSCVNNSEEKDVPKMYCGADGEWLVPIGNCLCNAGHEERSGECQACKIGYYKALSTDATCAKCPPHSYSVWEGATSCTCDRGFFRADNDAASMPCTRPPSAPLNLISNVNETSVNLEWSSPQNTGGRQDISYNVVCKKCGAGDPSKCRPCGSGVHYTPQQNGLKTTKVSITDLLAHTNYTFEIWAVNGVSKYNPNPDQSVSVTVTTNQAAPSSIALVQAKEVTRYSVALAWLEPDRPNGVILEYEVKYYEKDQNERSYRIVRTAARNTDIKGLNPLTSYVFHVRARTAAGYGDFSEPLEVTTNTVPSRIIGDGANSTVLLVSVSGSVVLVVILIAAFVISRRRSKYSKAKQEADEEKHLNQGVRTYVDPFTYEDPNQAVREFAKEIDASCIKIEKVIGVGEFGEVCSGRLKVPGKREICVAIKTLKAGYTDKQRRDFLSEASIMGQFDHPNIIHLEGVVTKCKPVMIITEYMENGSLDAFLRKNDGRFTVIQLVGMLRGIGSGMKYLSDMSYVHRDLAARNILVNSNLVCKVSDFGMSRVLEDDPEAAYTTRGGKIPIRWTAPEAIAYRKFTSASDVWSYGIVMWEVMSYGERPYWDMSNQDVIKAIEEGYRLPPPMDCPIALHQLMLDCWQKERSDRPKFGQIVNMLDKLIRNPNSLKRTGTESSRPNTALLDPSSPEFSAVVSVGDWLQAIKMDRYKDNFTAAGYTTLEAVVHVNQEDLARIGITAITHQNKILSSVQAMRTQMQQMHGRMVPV
smiles,measurement,setting,value
Cn1cc(/C=C2\C(=O)Nc3ccc(S(N)(=O)=O)cc32)c2ccccc21,residual activity,[1],13%
same,residual activity,[2],96%
same,residual activity,[3],89%
same,residual activity,[4],54%
same,residual activity,[5],53%
same,residual activity,[6],32%
same,residual activity,[7],9%
same,residual activity,[8],88%
same,residual activity,[9],54%
same,residual activity,[10],66%

# Reference: ChEMBL document CHEMBL2218924, “A broad activity screen in support of a chemogenomic map for kinase signalling research and drug discovery” (Biochem J, 2013)
